FBPA Giardia inh – qHTS Assay for Inhibitors of Fructose-1,6-bisphosphate Aldolase from Giardia Lamblia; 290,000 compounds, 0.71% hits; Potency, µM (top dose mostly 59.6 µM), without a hit: at the highest dose activity, negative = inhibition, actives largely listed as inhibitors; AID 2451, 2010; purified Giardia FBPA; A8B2U2; note: potency is the fitted concentration of half-maximal effect; % is set by controls: 0 for no effect and ±100 for the full control effect; nearly all actives have a fitted effect of over 55% in size
Target sequence (A8B2U2 whole entry, looked up): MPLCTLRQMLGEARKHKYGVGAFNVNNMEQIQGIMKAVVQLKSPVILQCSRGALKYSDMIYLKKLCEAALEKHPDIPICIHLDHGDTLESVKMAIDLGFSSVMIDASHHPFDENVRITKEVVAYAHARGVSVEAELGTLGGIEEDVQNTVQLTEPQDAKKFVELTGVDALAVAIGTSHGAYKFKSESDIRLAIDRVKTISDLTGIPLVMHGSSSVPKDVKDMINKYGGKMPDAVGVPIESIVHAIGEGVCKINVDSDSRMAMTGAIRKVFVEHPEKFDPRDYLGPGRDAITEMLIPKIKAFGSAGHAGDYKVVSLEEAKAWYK
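Giardia FBPA (40 nM reagent) was preincubated 10 min at RT with compound (up to 57.5 uM final), then substrate plus GAPDH/TPI/NAD/arsenate coupling system with diaphorase/resazurin was added; resorufin fluorescence (525/598 nm) was read after 20 min.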
Shiga inhibitor – A qHTS for Small Molecule Inhibitors of Shiga Toxin | Vero cells, Shiga toxin protein synthesis inhibition reporter | 290,000 compounds, 9.2% hits | inhibition, % at 38.7 µM | AID 2315, 2010; in the data active = inhibition mostly above about 28%, no sharp cut-off; inactive = mostly below about 43%; note: 0% is about no effect
NS1 function inh – qHTS Assay for Inhibitors of Influenza NS1 Protein Function; 270,000 compounds, 0.4% hits; Potency, µM (highest dose often 46.1 µM), for inactives: at the top dose activity, positive = more growth; calls by dose curve; note: potency is the fitted concentration of half-maximal effect; actives are rising curves; nearly all actives have a fitted effect of over 50% in size
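A cell-based growth assay was used: compounds that relieve NS1-induced slow growth of budding yeast raise OD600. Assay medium was yeast nitrogen base with ammonium sulphate and -URA supplement, pH 6.0, with 2% galactose.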
Pf growth 48h – Primary qHTS for delayed death inhibitors of the malarial parasite plastid, 48 hour incubation; P. falciparum luciferase growth in erythrocytes, 48 h; Potency, µM (titrated, usually from 28.7 µM), without a hit: at the highest dose activity change, negative = inhibition, hits mostly inhibitors; 310,000 compounds, 5.9% hits; AID 504832, 2011; note: potency is the fitted concentration of half-maximal effect; % is set by controls: 0 for no effect and ±100 for the full control effect
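First compound was added to culture medium, then infected red cells at 0.1% parasitemia and 2% hematocrit (final). After incubation at 37 C under 5% CO2, luciferase detection reagent was dispensed and light output recorded.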
Pf growth 96h – Primary qHTS for delayed death inhibitors of the malarial parasite plastid, 96 hour incubation; Potency, µM (top dose mostly 28.7 µM), inactives show top-dose activity change, negative = inhibition, actives largely listed as inhibitors; 320,000 compounds, 6.9% hits; P. falciparum luciferase reporter growth, 96 h; AID 504834, 2011; note: potency is the fitted concentration of half-maximal effect; % is set by controls: 0 for no effect and ±100 for the full control effect
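Parasite growth measured via integrated firefly luciferase reporter in P. falciparum. Infected erythrocytes at 2% hematocrit, 0.05% parasitemia final were treated 96 hours at 37 C under 5% CO2, and luminescence was read.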
CHX counter – Cycloheximide Counterscreen for Small Molecule Inhibitors of Shiga Toxin; max response, %; cell reporter, cycloheximide protein synthesis inhibition counterscreen; 300,000 compounds, 12% hits; in the data active = max response mostly above about 13%, no sharp cut-off; inactive = mostly below about 14%; note: read at 38.3 µM for the half of the compounds with a filed dose; 0% is about no effect
Active calls of the source: *; i = inactive; u = inconclusive; x = not tested or not shown; [ ] = another dose, or the depositor's remark. Sampled rows, rich in hits. Any-hit rate of the full collection: about 21%. Unless noted, calls come from the whole dose curve; as a rule, active = well fitted curve in the direction sought with a large enough effect; inconclusive = small, poorly fitted or top-dose-only effect, or another doubt; inactive = no such curve, though single readings can be large; an effect the other way counts as inactive or inconclusive.

SMILES | FBPA Giardia inh | Shiga inhibitor | NS1 function inh | Pf growth 48h | Pf growth 96h | CHX counter
Cn1c(=O)c2c(nc(CN3CCN(C(=O)c4ccco4)CC3)n2Cc2cccc(Cl)c2)n(C)c1=O | -1.4% | -8.2 | -5.3% | 4.65µM* | -5.6% | -2.8
O=C(Nc1sc2c(c1-c1nc3ccccc3[nH]1)CCCC2)C1CCCC1 | -7.3% | 16.9 | 11.8% | 11.7µM* | 13.1µM* | 21.3*
COc1ccc(NC(=O)Nc2ccc(F)cc2)cn1 | -1.9% | 34.2* | -2.6% | 29.7% | -0.1% | 29.3*
CC(C)c1ccc(/C=C2\SC(=S)N(CCC(=O)NCCCn3ccnc3)C2=O)cc1 | x | 104.1* | 3.8% | u | u | 60.6*
CC1CCC(NC(=O)C2CCN(c3c4c(nc5ncnn35)CCC4)CC2)CC1 (centres undefined) | x | 48.8* | 5.4% | u | 35.6% | 19.9*
Cc1c(-c2ccc(OCc3ccccc3)cc2)nc2ccccc2c1C(=O)O | 8.4% | 1.6 | 6.0% | 12.8% | u | 8.3
CSc1ccccc1OCc1cc(C(=O)N2CCc3c(Cl)cccc3C2)no1 | 4.6% | -2.5 | 4.3% | 17.4% | u | 4.1
COc1ccccc1NS(=O)(=O)c1ccc2oc(SCc3ccc(C#N)cc3)nc2c1 | 0.1% | -9.3 | 5.1% | -23.7% | 9.28µM* | 0.7
CCOc1ccc(CN(CC)C(=O)Cc2c[nH]c3ccccc23)cc1OC | 4.3% | -7.3 | -3.2% | u | u | -1.3
COCCNc1oc(-c2ccccc2Cl)nc1C#N | 1.7% | 46.4 | -12.8% | x | 16.1% | 19.9
CCOC(=O)c1ccc(NC(=O)C2=C(C)Nc3nc(CCCO)nn3C2c2ccc(OC)cc2)cc1 (centres undefined) | 2.6% | 66.0* | 1.6% | u | u | 44.0*
O=C(CC1SC(=Nc2ccc(OC(F)F)cc2)N(CCC2=CCCCC2)C1=O)Nc1ccccc1F (centres undefined) | -11.6% | 24.1 | -11.7% | 10.4µM* | 2.62µM* | 14.5
Cc1ccc(NC(=O)CC2COc3ccccc3O2)cc1 (centres undefined) | -3.1% | 53.7* | -30.2% | 51.1% | 353.2% | 30.8*
Cc1ccc(NCCC(=O)c2cccc([N+](=O)[O-])c2)c(C)c1 | 4.3% | 0.0 | -36.2% | 3.5% | 9.6% | 35.0*
O=C(Nc1nc2ccccc2[nH]1)C1CCCO1 (centres undefined) | -12.9% | 40.5 | -3.8% | 79.4% | 15.1% | 22.9*
O=C1Nc2cc(C(=O)NCCCN3CCOCC3)ccc2S/C1=C/c1cccc(Cl)c1 | x | 7.9 | 2.1% | u | 3.0% | -9.8
O=C(/C=C/c1ccc(F)cc1)NC(=S)N1CCN(c2ccccn2)CC1 | -2.2% | 98.2* | 0.7% | 39.1% | u | 42.6*
CCN1CCN(C(c2cccnc2)c2c(NC(=O)c3ccco3)sc(C)c2C)CC1 (centres undefined) | x | x | x | 4.15µM* | 4.65µM* | x
CCCCCCNCC1OCc2ccccc2CO1 | 8.0% | -7.4 | -9.1% | 1.2% | 13.1% | 2.0
Cc1ccccc1C(=O)c1cccn1CC(=O)NCc1ccccc1 | 8.1% | 30.3* | x | 28.4% | 1.1% | 26.2*
CCN1c2ccccc2S(=O)(=O)c2ccccc21 | 0.8% | -13.1 | 0.5% | u | u | -0.9
Fc1ccc2c(Cl)c(-c3nnc(-c4cccs4)o3)sc2c1 | 5.6% | 77.9* | 2.1% | 214.6% | 26.5% | 35.4*
Cc1cc(C)c2nc(SCc3ccc([N+](=O)[O-])cc3)nc(C)c2c1 | x | -34.0 | 10.1% | -22.5% | 13.1µM* | -7.5
Cc1ccc2c(c1)N(C(=O)CCC(=O)N1CCN(c3ccccn3)CC1)CC(C)O2 (centres undefined) | -10.5% | -3.9 | -25.8% | -29.9% | u | 1.4
Cc1ccc(/C=N/Nc2ccc3ccccc3n2)o1 | -20.8% | -5.9 | x | 76.8% | -88.9% | 1.6
SMILES | FBPA Giardia inh | Shiga inhibitor | NS1 function inh | Pf growth 48h | Pf growth 96h | CHX counter
COc1ccccc1NC(=O)c1ccc(Br)o1 | 0.4% | 31.3 | -36.4% | 17.6% | -6.8% | 13.7*
CO[C@H]1C[C@@H]2CC[C@@H](C)[C@@](O)(O2)C(=O)C(=O)N2CCCC[C@H]2C(=O)O[C@H]([C@H](C)C[C@@H]2CC[C@@H](O)[C@H](OC)C2)CC(=O)[C@H](C)/C=C(\C)[C@@H](O)[C@@H](OC)C(=O)[C@H](C)C[C@H](C)/C=C/C=C/C=C/1C | x | x | x | 1.51µM* | 1.51µM* | x
Cc1ccc(C(=O)Nc2cccc(S(=O)(=O)N3CCCCC3)c2)cc1[N+](=O)[O-] | x | x | x | 4.65µM* | 8.28µM* | x
O=C(NCc1ccccn1)Nc1ccccc1Cl | 0.0% | 32.3* | 1.5% | 34.6% | -2.3% | 24.8*
CC1(C)CC(=O)C=C(CN2C(=O)c3ccccc3C2=O)C1=O | x | x | x | 21.8% | 25.1% | x
Cc1ccc(Cn2c(CN3CCN(C(=O)c4ccco4)CC3)nc3c2c(=O)n(C)c(=O)n3C)cc1 | -2.5% | 33.8 | -11.4% | 2.08µM* | u | 1.3
Cc1ccc(S(=O)(=O)NCC(=O)OCC(=O)N(C)C2CCS(=O)(=O)C2)cc1 (centres undefined) | x | x | x | 54.6% | 3.5% | x
Cc1ccc(S(=O)(=O)Nc2ccccc2N2CCOCC2)cc1 | x | 8.4 | -7.1% | 86.9% | -1.4% | -4.7
Cc1cc(C)c(OCC(O)CNC(C)(C)C)c(C)c1 (centres undefined) | 2.3% | 21.2 | x | -16.0% | 15.1% | -2.3
FC(F)(F)C(F)(F)C(F)(F)C(F)(F)C(F)(F)C(F)(F)F | x | x | x | 0.0% | -4.1% | x
CCOC(=O)NC[C@H](Cc1ccc(OCCc2nc(-c3ccccc3)oc2C)cc1)N/C(C)=C\C(=O)c1ccc(C(F)(F)F)cc1 | -6.6% | x | x | x | x | x
Cc1nc(NC(=O)CN2CCC(O)(c3ccc(F)cc3)CC2)sc1C | -2.7% | 46.9* | u | -23.6% | -20.2% | 16.7*
Cn1c(N=Nc2ccc(N3CCOCC3)cc2)[n+](C)c2ccccc21 | -22.2% | 94.2* | -1.3% | -4.5% | 5.3% | 47.8*
O=[N+]([O-])c1cccc(CSc2nc3ccccc3[nH]2)c1 | -26.2% | 38.0 | -17.3% | -37.6% | 65.1% | 13.2*
O=C1C(=O)N(CCO)C(c2ccccc2[N+](=O)[O-])/C1=C(\O)c1ccccc1 (centres undefined) | 1.1% | -4.7 | -1.7% | 32.8% | -0.9% | -4.7
COC(=O)Nc1nnc(-c2ccco2)s1 | 4.3% | 28.7 | -3.9% | 0.7% | -11.1% | 11.7*
CC(C(=O)N1CCc2ccccc21)N1CCN(Cc2ccccc2)CC1 (centres undefined) | 10.0% | -6.7 | -1.4% | u | u | -2.4
